697 NFkB inh – inhibitors of the PMA/ionomycin-induced NF-kB reporter in 697 B cells | 697 B-cell NF-kB luciferase reporter, 16 h | inhibition, % at 4 µM | hit rate 0.33% among 330,000; in the data active means inhibition above about 35%
Jurkat NFkB inh – inhibitors of the PMA/ionomycin-induced NF-kB reporter in Jurkat cells. PMA/ionomycin-induced NF-kB luciferase reporter, luminescence. inhibition, % at 4 µM. hit rate 0.53% among 330,000; in the data active means inhibition above about 50%
Beta cell apopt – blocks beta cell apoptosis. INS-1E cytokine-induced death, ATP luminescence, 48 h; percent of positive-control rescue, neutral wells zero. protection from apoptosis, % (no concentration beside the values). hit rate 0.8% among 300,000. AID 435005;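 active means Every replicate reaches about 75%, or at least half do and their mean reaches it too, limit read from the data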;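 further: 0% = cytokine-treated negative control wells and 100% = positive control rescue; higher means more ATP so stronger rescue from cytokine killing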
Gli-Sufu block – antagonists of Gli-Sufu signaling | inhibition, % at 5 µM | AID 588413 | hit rate 0.74% among 340,000 | Sufu-KO-LIGHT fibroblasts, Gli luciferase reporter luminescence;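 active means inhibition above about 55%, limit read from the data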;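 further: 0% = DMSO-treated cells and 100% = wells with medium but no cells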
Mdm2-MdmX inh – disrupts the human Mdm2-MdmX interaction. O15151+Q00987. SaOS-2 split-luciferase Mdm2/MdmX complementation, luminescence. inhibition, % at 8 µM. hit rate 3% among 330,000;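 active means inhibition of at least 50% at 8 µM in the primary screen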
Jurkat NFkB conf – inhibitors of the PMA/ionomycin-induced NF-kB reporter in Jurkat cells, retest. shares compounds with Jurkat NFkB inh. Jurkat NF-kB luciferase, 16 h. inhibition, % at 4 µM. hit rate 27% among 2,700;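 active means inhibition reaching about 45% at 4 µM in either replicate, limit read from the data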;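 further: plate controls were PMA/ionomycin stimulated DMSO wells for no effect and unstimulated DMSO wells for full effect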
697 NFkB conf – inhibitors of the PMA/ionomycin-induced NF-kB reporter in 697 B cells, retest | shares compounds with 697 NFkB inh | 697 B-cell NF-kB luciferase, 16 h | inhibition, % at 4 µM | hit rate 35% among 2,000 | AID 449746; in the data active means inhibition mostly above about 28%, no sharp cut-off; inactive means mostly below about 22%
Mdm2-MdmX conf – human Mdm2/MdmX binding inhibition, confirmed; shares compounds with Mdm2-MdmX inh; luminescent assay; inhibition, % at 8 µM; hit rate 55% among 10,000; in the data active means inhibition above about 40%
Full FLuc ctr – full-length luciferase inhibition in Mdm2/MdmX counter-screen; inhibition, % at 8 µM; SaOS-2 full-length luciferase counterscreen, luminescence; AID 504607; hit rate 77% among 6,200; shares compounds with Mdm2-MdmX inh;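 active means mean inhibition at 8 µM reaching about 37%, which flags the compound as non-specific, limit read from the data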;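 further: p53-null SaOS-2 cells with luciferase driven by a doxycycline-inducible promoter; compound on cells about two nights before reading with doxycycline added after day one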
Starred values were filed as active, the others as inactive; · = not tested or not shown. Rows were chosen to be rich in hits. Some 4% of all compounds tested hit in one or more screens of this group.

SMILES	697 NFkB inh	Jurkat NFkB inh	Beta cell apopt	Gli-Sufu block	Mdm2-MdmX inh	Jurkat NFkB conf	Mdm2-MdmX conf	Full FLuc ctr	others
Clc1ccccc1/C=N/Nc1cc(N2CCOCC2)ncn1	-102	-60	-4	-78	-2	·	·	·
Cc1ccc(NC(=O)c2cnn(-c3ccccc3)c2C)cc1	-264	-153	5	-100	-89	-105	·	·	697 NFkB conf=-307
Cc1ccc(NN2C(=O)C=C(c3ccccc3)C2=O)cc1	3	17	·	4	14	·	·	·
CCOc1ccccc1N1CC(O)=C(c2nc3ccccc3s2)C1=N	-11	59*	7	9	57*	47	58*	58*
CN1CCN(C(=O)c2cccc(-c3cc(O)c4ncccc4c3)c2)CC1	-13	-10	32	15	27	·	·	·
CC1CCCN(c2ccc([N+](=O)[O-])cc2C(=O)c2ccccc2)C1 (configuration not stated)	35*	51*	45	44	65*	40	55*	99*	697 NFkB conf=30*
CC(C)c1ccc2oc(-c3ccc(N)cc3)nc2c1	-472	-225	19	-140	-59	-144	·	·	697 NFkB conf=-400
COCCN(CCOC)C(=O)COC(=O)c1cc([N+](=O)[O-])ccc1Cl	6	-1	-8	3	-19	·	·	·
COc1cc(C2CC(=O)c3cnc(N4CCN(Cc5ccccc5)CC4)nc3C2)cc(OC)c1OC (configuration not stated)	-73	59*	15	-10	52*	16	68*	52*
COc1cc2c(c(OC)c1OC)-c1ccc(NC(=O)c3ccccc3)c(=O)cc1[C@@H](NC(C)=O)CC2	9	50	18	-20	57*	5	65*	63*
O=C(Nc1ccc2c(c1)CCC2)Nc1ccccc1F	-307	-233	1	·	-141	-111	·	·	697 NFkB conf=-356
Cc1ccc(OCc2ccc(Br)cc2)c([N+](=O)[O-])n1	-158	-164	-6	·	-156	-106	·	·
CCCCOc1ccc(Br)cc1/C(C)=N/NC1=NCCN1	-42	76*	56	-62	89*	53*	64*	39*
CCOc1ccc(S(=O)(=O)N2CCC(C(=O)Nc3cc(S(C)(=O)=O)ccc3Cl)CC2)cc1	-13	6	3	-24	7	·	·	·
O=C(Cc1ccccc1)NCCS(=O)(=O)N1CCN(c2ccccc2)CC1	-2	5	-8	-4	15	·	·	·
CCCOC(=O)c1ccc(Oc2cn[nH]c2-c2ccc(OCC)cc2O)cc1	-12	8	-1	-25	21	·	·	·
CCOC(=O)C1C(c2ccccc2)C(C(=O)OCC)S(=O)(=O)C(CCN(CC)CC)S1(=O)=O (configuration not stated)	7	-17	-6	1	-2	·	·	·
CCOc1ccc(OCC)c(NC(=O)C2CCCN(C(=O)c3ccc(Cl)cc3)C2)c1 (configuration not stated)	5	-9	6	16	4	·	·	·
COc1ccc2nc(C)cc(N/N=C/c3ccc(F)cc3)c2c1	32	98*	107*	23	100*	89*	100*	51*
CC(C)Oc1ccccc1C1CC(=O)Nc2cc3c(cc21)OCO3 (configuration not stated)	7	76*	34	54	70*	53*	61*	84*
Cc1ccc(S(=O)(=O)/N=C2\C=C(Nc3ccc(O)cc3)C(=O)c3ccccc32)cc1	19	64*	120*	94*	95*	99*	89*	5
O=C(NCC(c1ccco1)N1CCc2ccccc21)C(=O)Nc1ccc(F)cc1F (configuration not stated)	-23	60*	-3	-7	52*	16	72*	65*
O=C(O)c1ccc(S(=O)(=O)c2ccc3c(c2)C(=O)N(c2ccc(O)cc2)C3=O)cc1	18	5	-5	11	33	·	·	·
CCOc1ccc(C(=O)COC(=O)Cc2n[nH]c(=O)c3ccccc23)cc1	-7	55*	31	-6	57*	8	75*	51*
O=C(NNC(=O)c1ccccc1-c1ccccc1C(=O)O)c1ccccc1	1	12	3	-3	17	·	·	·
CCOCCOC(=O)c1[nH]c2c(c1C)C(=O)CC(c1cccs1)C2 (configuration not stated)	16	75*	24	31	54*	46	61*	92*

Bioassay records: PubChem BioAssay, several laboratories
